PubChem BioAssay AID916 (National Center for Advancing Translational Sciences (NCATS), 2007)
Results filed as inconclusive are left out. A number with no mark means an inactive call. Active and inactive are the calls of the source. Calls follow the shape of the dose curve; as a rule, active = well fitted activation curve with a large enough effect in the signal ratio, with a control signal flat (not every such curve was filed as active); inconclusive = small, poorly fitted or top-dose-only effect, or a change in a side signal; inactive = flat fitted curve, though single readings scatter; the % refers to the signal ratio.

Test: Confirmation Concentration-Response Assay for Cell signaling CRE-BLA (Fsk stim)
Details: CHO CRE-bla reporter (cAMP response element driving beta-lactamase), NKH477 EC10 stim, FRET ratio; series mostly up to 38.3 µM; activation: at the top concentration
Text: NIH Molecular Libraries Screening Centers Network [MLSCN] NIH Chemical Genomics Center [NCGC] MLSCN Grant: 1X01MH079867-01 Assay Provider: Marshall W. Nirenberg, U.S. National Heart, Lung and Blood Institute CRE beta-lactamase Assay Overview Memories persist for different lengths of time, from seconds or minutes to a lifetime. There are two kinds of memory: short-term memory (STM) and long-term memory (LTM). STM lasts for minutes to hours, which maybe mediated by modifications of molecules involved in synaptic functions. LTM lasts for days or longer, and may be due to the formation of new synapses or restructuring of existing synapses. LTM, but not STM, requires gene transcription and synthesis of proteins. CREB (cyclic-AMP Responsive Element Binding Protein) is one of the candidates plays an important role for enhancement of some types of LTM. CREB, a family of transcription factors, regulates the transcription of genes containing cAMP Responsive Elements (CRE). CRE is a nucleotide sequence often found in the promoter regions of genes that are binding sites for CREB. Using a beta-lactamase reporter-gene under control of cAMP responsive element, a cell-based assay [CellSensor(TM) CRE-bla CHO developed by Invitrogen Corp.] was used to measure forskolin-induced signaling. The selected compounds were measured for their ability to modulate positively the action of EC10 NKH 477, a water soluble forskolin, on reporter gene activity. Compounds were screened in a titration series in 1536-well format. Positive modulators were identified based on the AC50 values derived from the screening data.
NCGC Assay Protocol Summary 2000 cells/5uL in Opti-MEM medium containing 0.5% dialyzed FBS, 0.1 mM NEAA, 1 mM sodium pyruvate and 10 mM HEPES was dispensed into 1536-well plates and cells were cultured at 37 degrees Celsius overnight. Next day 23 nL of compounds or DMSO were delivered to each well using a pin tool, and 1uL of EC10 level of NKH 477, or EC100 level of IBMX, a PDE inhibitor, in the present of NKH 477, or assay medium was added. And then the plates were incubated at 37 degrees Celsius for 3 hours. 1 uL of CCF4-dye mixture was added to each well. After incubated at room temperature for 2 hours the plates were measured on an EnVision plate reader at Excitation 405nm, Emission1=460nm and Emission 2=530nm. The %Activity was determined from the ratio of 460nm/530nm. Keywords: NIH Roadmap, MLSCN, MLSMR, qHTS, NCGC, CRE, beta-lactamase reporter-gene assay.

SMILES	activation [%]	Potency
CN1C(=O)NC(c2ccccc2)C2=C1CN(Cc1ccccc1)C2=O (stereo not given)	-8.37	–
CN(C)c1nc(N(C)C)nc(N(C)C)n1	8.09	–
Cc1cc(N2CCN(S(=O)(=O)c3ccc4c(c3)OCCO4)CC2)n2ncnc2n1	–	3.16 µM (active)
COc1cc(C2NC(=O)NC(C)=C2C(=O)OC(C)(C)C)ccc1OCC(N)=O (stereo not given)	-1.41	–
CCc1nc2nc(C)cc(Nc3cccc(C(F)(F)F)c3)n2n1	–	7.94 µM (active)
Cc1ccc(Nc2c3c(nc4ncnn24)CCC3)cc1	17.4	–
Cc1ccc(-n2ncc3c(=O)[nH]c(SCC(=O)N4CCOCC4)nc32)cc1	13.5	–
Fc1ccc(C2=Nn3c(Cc4ccccc4)nnc3SC2)cc1	12.1	–
CCc1nc(Nc2ccc3nccnc3c2)c2oc3ccccc3c2n1	–	1.58 µM (active)
CCCCCOC(=O)c1[nH]c2c(c1C)C(=O)CC(c1ccco1)C2 (stereo not given)	–	0.251 µM (active)
COC(=O)Nc1nc2ccc(C(=O)c3cccs3)cc2[nH]1	–	0.794 µM (active)
CCOc1ccc(C2c3c(oc4ccccc4c3=O)C(=O)N2c2ccc(C)cn2)cc1OC (stereo not given)	–	15.8 µM (active)
Cc1sc2nc(SCc3nc4ccccc4[nH]3)n(Cc3ccco3)c(=O)c2c1C	–	1.26 µM (active)
COC(=O)c1ccc(CSc2ccc3nnc(-c4cccc(F)c4)n3n2)o1	–	15.8 µM (active)
Cc1cc(C)n(-c2nc(Nc3ccccc3)nc(-n3nc(C)cc3C)n2)n1	18.6	–
CCN(C(=O)c1cn(C)c(=O)c2cc(OC)c(OC)cc12)c1cc(OC)ccc1OC	28.8	–
COc1cc(-c2cc(=O)c3ccccc3o2)ccc1O	–	15.8 µM (active)
CCCN(CCC)CCNC(=O)c1cc2c(=O)n(C)c3ccccc3c2n1C	6.98	–
COc1ccc(CCNC(=O)CSc2nc(C)nc3c2oc2ccccc23)cc1OC	–	12.6 µM (active)
CCCN(CCC)c1nc2ccccc2n2c(C)nnc12	–	12.6 µM (active)

SMILES	activation [%]	Potency
Nc1nc(CSCc2ccccc2)nc(N2CCOCC2)n1	22.1	–
CC[C@]1(O)C[C@@H]2CN(CCc3c([nH]c4ccccc34)[C@](C(=O)OC)(c3cc4c(cc3OC)N(C=O)[C@H]3[C@@](O)(C(=O)OC)[C@H](C(=O)OC)[C@@]5(CC)C=CCN6CC[C@]43[C@H]65)C2)C1	–	0.501 µM (active)
CCc1nc(SCC(=O)N2CCc3ccccc32)c2oc3ccccc3c2n1	–	10 µM (active)
Cc1cc(-c2nnc3n2N=C(c2ccc(-c4ccccc4)cc2)CS3)n[nH]1	–	12.6 µM (active)
CCN(CC)c1nc2ccccc2n2cnnc12	–	15.8 µM (active)
O=C(c1cc(S(=O)(=O)N2CCOCC2)ccc1F)N1CCCc2ccccc21	-11.2	–
CC[C@]1(O)C[C@@H]2CN(CCc3c([nH]c4ccccc34)[C@](C(=O)OC)(c3cc4c(cc3OC)N(C)[C@H]3[C@](O)(C(=O)OC)[C@@H](C(=O)OC)[C@@]5(CC)C=CCN6CC[C@@]43[C@@H]65)C2)C1	–	0.0631 µM (active)
O=C(Nc1ccccc1O)c1cc(S(=O)(=O)N2CCOCC2)ccc1Cl	1.88	–
COC(=O)c1ccc(CSc2nc3c(cnn3-c3ccc(F)cc3)c(=O)[nH]2)o1	–	15.8 µM (active)
CCOC(=O)c1ccccc1NC(=O)c1cc(S(=O)(=O)N2CCOCC2)ccc1F	–	12.6 µM (active)
Cc1nn(-c2ccccc2)c2sc(C(=O)N(CC(=O)NC(C)(C)C)Cc3ccco3)cc12	–	7.94 µM (active)
Cn1c(/C(C#N)=C/C2CC=CCC2)nc2ccccc21 (stereo not given)	4.69	–
COc1ccc(/C(O)=C(\C#N)c2nc3ccccc3n2C)cc1OC	–	15.8 µM (active)
CCCN(C#N)c1nc(NCC)nc(NC(C)C)n1	–	12.6 µM (active)
Cn1c(/C(C#N)=C/Nc2ccccn2)nc2ccccc21	17.8	–
CCOC(=O)C1=C(CN2CCC(C)CC2)NC(=O)NC1c1ccc(Cl)cc1 (stereo not given)	–	12.6 µM (active)
Cc1cc(C)nc(N2CCN(c3nc(C)nc4c3oc3ccccc34)CC2)n1	16.2	–
O=S(=O)(Nc1cccc(-c2nc3cccnc3s2)c1)c1ccc2c(c1)OCCO2	–	10 µM (active)
CC1(C)Cc2c(sc3nc(SCC#N)n(C4CCCCC4)c(=O)c23)CO1	–	20 µM (active)
CC1CCc2c(sc3nc(C4CC4)nc(SCC(=O)NCc4ccco4)c23)C1 (stereo not given)	17.7	–
